The source of these data is PubChem BioAssay AID1347423 (Functional Genomics Laboratory (NCATS/FGL), 2020).

Hit rate of the full screen: of about 52,000 sequences, about 210 (0.4%) were called active. Shown is part of a subset that was picked to be rich in actives. A number with no mark means an inactive call.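 The calls were made as follows: active = gene whose silencing raises cell survival under the drug, median off-target-corrected z-score across its silencing RNAs 2 or more; inactive = the rest.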

A short description of the experiment: Resistance to Poly (ADP-Ribose) Polymerase inhibitor: Gene Identification via Genome-wide siRNA Screen. The note with it: mouse BRCA2 R2336H ES cells, olaparib, CellTiter-Glo viability; active compounds read high. The method, boiled down: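 Genome-wide siRNA screen (3 siRNAs/gene, 20 nM) in mouse ES cells carrying hypomorphic BRCA2 R2336H; olaparib 500 nM added 48 h post-transfection, CellTiter-Glo viability 72 h later. Normalized to plate-median negative control; MAD z-scores, gene median, seed-adjusted.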
With GGAUUUUUCUUUUGAGCGATT against Figf, the z-score was -0.866. Under GCAAUGAACUAUGAAGGCATT against Npm1 stands 0.811 (active); under GCACGAAGAACCACACAAGTT against 5830484A20Rik, -0.63.

For GUAUCAUACAAUGAUGUCCTT against Olfr176, the z-score is 0.628. Regarding CCCAGGACUCAUGAUUACATT against Tas2r134, the z-score was -1.

GGUGAAGCUGAAACAACAUTT against BC020002: the z-score is 0.323. With GCAGAGGAUAUAAAACAAGTT against Pde2a the figure was 0.234 (active); with GGCUUAUCAGUCCAUGAAGTT against BC022224, 1.93. With CACUCUUGAUACAAAUGAGTT against Ifna6T the figure was 0.264; with CCUGAAUUACCUCAUAUAUTT against Stat5b, 0.922.

As for GGACAAGGAUGCAAUUAUCTT against 4833427G06Rik, the z-score was -2.12. Under “GGGAAAAAUAUCAGUUAUGTT against Khdrbs1” stands 1.08 (active); under CGAGUUCGGUAUGAGUGGATT against Clptm1, -1.24; under GCAGAUCUCUUACGUCAUCTT against Adam9, 0.749. With GCAAAAAUUAUGCAGAGCATT against Olfr1443 the figure was 2.55; with “GGAGACAGUAAUAGCUCAUTT against Trp53bp1”, 2.14 (active); with GGAGAUGCCCAAUGUUUUCTT against Ehd1, -0.27. With CGAAGGACAAAAUAUCAGCTT against 4930517G15Rik, the z-score is -0.16. Under GGAAAAGAUACGGAAGAUUTT against Acpp stands 0.216 (active).

Take GGUACCGGAAAGGAAGUGUTT against Grm1: the z-score is -0.666.

Take GGUGCAGCCACGAAAACAUTT against Lmln: the z-score was 1.57.

Take GCACAAGAGGUAUCCUUGCTT against A630038D02: the z-score is -0.381. Regarding CCUUGAAAUACUGAGUGACTT against AU067695, the z-score is 1.17. With CCUCGUUCAUACGACAGAATT against BC062951 the figure was -0.447; with GCAGCUCCAAAUCCUGUUCTT against Asb16, -1.78 (active).

As for “GGACUUGUCUUUGACACGCTT against Nt5c2”, the z-score was 2.18. On to “GCGAGUUGGAAUUGAGAUCTT against Casp8”, for which the z-score is 0.155. On to GGCCUUGAGGCUAUUCAUGTT against Stk16, for which the z-score is 0.0229.

Regarding GGAAAAAUGGGAGUUUGAATT against 4932423M01Rik, the z-score is -0.322. Under “CCAUAAACGACGAAAUGAUTT against Usp11” stands 2.97 (active); under GCCCAUAACAAAACAUCUATT against Mcpt5, 1.1. With GCCAGAAUGGACUUGAGAATT against V1re6 the figure was -0.0714. With GGUUGGCCAUAUAAAGAGATT against Smarca3 the figure was 0.771 (active); with GGCAUUCGAAGGGACAGAUTT against Arg2, -0.343; with GGAAUGUAUCCAGGACUUCTT against Brd4, -1.95. As for “GCCCGACAGGAGAUAUUUATT against B230340J04Rik”, the z-score is -1.19. As to “CCCUCAACUUUCAGAUCAGTT against Ard1”, the z-score is 0.611.

As for GGUUUUGGCUCGAAGGAAATT against Tead2, the z-score was -1. Regarding CCCUGUCUCCCGCAUAGAATT against Itgb6, the z-score was 1.67 (active).

GCAAGAUUCAGAGUGCAGCTT against 4932441K18: the z-score is -0.922. With GCCGGUUUCAGUUAAAGAGTT against Pccb the figure was 2.26; with GGAGAGUACUAAAUUUAAGTT against 4833418A01Rik, 0.0243. Take “GGUGUGGGUGGGAAAAGAATT against 2610027C15Rik”: the z-score is -1.77. With GGAGAUAAAAGUUUCAUCUTT against Jmjd2b the figure was 0.46; with UCAAACUAGGUGCUGUUGUTT against Olfr584, -1.11 (active). Under CGAUUAUGACCGAUAUAGATT against Fusip1 stands 0.823. With CGCAGAAGCUAAUAAACAGTT against Psmb6 the figure was -1.52. In the case of “GGAUAAACUUCCAUCUUUCTT against Car14”, the z-score is 1.27. With “GGACUUCAUCAAAGUCUUATT against Cyp11a1” the figure was -1.45. Under GGAUAUUGAACACUUCUUGTT against D330017J20Rik stands 1.25. With CCAGAAACAUACGAAGAUUTT against Khdrbs1, the z-score was 2.31 (active). With CCACACUGAGGACUAUAUUTT against Cstf1 the figure was 0.623.

GCAUCGUUACAGGACUUUATT against Enpp1: the z-score was -0.601. With GCUUAAAGAUCGAUCCCGCTT against Slc38a4 the figure was 0.666.

Consider GGGAGAGUCAAAAAAAGAUTT against Khdrbs1, for which the z-score is 2.83 (active). With CCUCAAUUGCAUGUGACCUTT against Itgb1bp1 the figure was -0.642; with GCCGUUUUAUUCACGUGAATT against 1810033M07Rik, -0.105; with GGUGUUUAAAGAUUUCGUUTT against Dhrs2, 0.996. With CGCGGGAUGAAGGAUAUAATT against LOC432589 the figure was -2.23.

For GGGAGAAUUACCAAGAUCUTT against Elac1, the z-score was 2.5. With CCAUUGCCAACAACUAGAUTT against Ela3b the figure was 2.87 (active); with GGAAGAACUUUAAAAAUGCTT against Mic2l1, 0.477; with “GAGUCCCUUGGCAGCUCAUTT against Klra8”, -0.753. Under GGUCAUAGGUACGUAUCCGTT against 6430529G09Rik stands -0.0313; under CCAUGAUCAAGAUUGUGCUTT against Slc29a1, -0.707. With GGUCCACGGUUACUAAAAATT against Klrd1 the figure was 2.45 (active). On to “GGCUGUGAGAUAGAUCUAATT against E130112L23Rik”, for which the z-score is -0.595. With “GGCAAACAAAUGGUUUGUUTT against D430030K24Rik” the figure was 2.76 (active). Under “GGCAAGAAUCAAGGAGAGATT against Nek1” stands 1.44. Under CCACUUUUAAAGGAAUGUGTT against Ncoa1 stands -0.0128; under GGAUGCUACGUUCUGCUAGTT against Bcat2, -0.76. As for “GCAAAACCUACUGCGUGGATT against 2410195B05Rik”, the z-score is 0.682. Under GGACAUUCGUGGUUCCAUCTT against 4833412N02Rik stands 0.546; under GGACAUAAGUGACAGACAUTT against Chrnb2, -1.32 (active); under “CCGAAAGAACACAAUCUAUTT against Ifi16”, -0.1. With GGAAAUCACCAGAGCUGAUTT against Atp6v0a2 the figure was 1.56. Under “CGAUAAACUGGAUACCACUTT against A430083B19Rik” stands -0.3; under GCUCAAACAGAUACACGGATT against Ap2a2, 0.288; under GGAAGAAAUAGAUGAGAAUTT against Tnmd, 0.737. For the sequence “CCUUGUACCCAGUAAAGUCTT against 2310007B03Rik”, the z-score is -2.34.

As for GGAAUUUGACAAACUCAGCTT against Rcn3, the z-score is 0.337. With “GGAUGAAGAGAAAAAUUGATT against Slc20a1” the figure was 2.96 (active). Under GGGAAGUCACUUUUGUUCCTT against Top2a stands -1.25; under GGUAGAGGUUAAGACGAUCTT against C330023D02Rik, -0.997. Under CCCUUCACAACUUCUUAAUTT against Olfr872 stands 0.609. Regarding GGACCCUGAAGGAGCUGAATT against Per2, the z-score was -1.32. With GGAUAAAUGGUUCUAGAAATT against 3110006P09Rik the figure was -0.433 (active); with “CCACUGAAGUUUUCAUUCUTT against Olfr1055”, 0.663; with GGCUUUGUGCUAAAAAAAATT against Pgm2l1, 0.12. Under “GGAUAAUUCAGACAACAAUTT against Fus” stands 3.47 (active); under GCAUCUCACUCGUAAAGGUTT against 4732406D01Rik, -0.389; under GGGAUGAGUAUGCUUAUGGTT against Rgpr, 0.176.

For the sequence “CCUCUCCUACACUUCAAAATT against Cmya4”, the z-score is 0.746. Under GCUACUCAUGCUAGAUGACTT against Gba stands 1.64. Under CCAUUCGGACCAAAGUGUATT against 4930563C04Rik stands -1.48; under GGCUAGAGAAAUAGUGUUGTT against D6Ertd253e, -0.28. Under “GGAUGGUCAUAAGGAUCAATT against Gpr128” stands 2.66 (active); under GCGAACGAAGCAUAAAUGGTT against Mettl1, -0.126.

GGAGGAGGAGGACUUUGAUTT against 5830417I10Rik: the z-score is -1.23. With CGUCUCUGCUGAGAACAUGTT against Kcnk15 the figure was 2.15 (active). With “GGACAAGAACUACAUUGAGTT against Eefsec” the figure was 2.12. For CCCUAGAAUGGGAAUGUCATT against C030022K24Rik, the z-score was 0.313. Consider “GGAUGAAAAAUACUGGUGUTT against Ugt8”, for which the z-score was 3.17. Under GGAAGAGAUGGAAUUAUUGTT against Sh3bp5 stands -0.737; under CGUGUGAGGUUUGUGAAAGTT against Gzmf, -2.41.
